Bioassay records deposited in PubChem BioAssay by The Scripps Research Institute Molecular Screening Center.
Compounds with a hit are over-represented: about 3.4% of the library has one in this group of screens.
FBW7 activator: activators of human E3 ligase FBW7. Q969H0. AlphaScreen FBW7–phospho-cyclin E peptide binding, activator screen. normalized activity (activation), % at 26.1 µM. actives 0.13% (n = 650,000). AID 1259310; in the data active = normalized activity above about 1.9%;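 also: purified mutant Fbw7 with reduced substrate affinity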
GPR151 ag: activators of human GPR151; Q8TDV0; PathHunter beta-arrestin GPR151 cells, luminescence; activation, % at 11.2 µM; actives 1% (n = 650,000); AID 1508602; in the data active = activation above about 4.9%
TEAD-YAP inh: TEAD-YAP interaction inhibition; inhibition, % at 9.12 µM; AID 1259422; actives 1.4% (n = 640,000); HEK-TIYL cells, TEAD-Gal4/YAP UAS-luciferase luminescence; in the data active = inhibition above about 32%
MITF primary: human MITF inhibition, primary screen. O75030. AlphaScreen MITF homodimerization, bead proximity signal. inhibition, % at 2.6 µM. actives 0.91% (n = 650,000); in the data active = inhibition above about 50%
Target sequence (O75030 whole entry, looked up): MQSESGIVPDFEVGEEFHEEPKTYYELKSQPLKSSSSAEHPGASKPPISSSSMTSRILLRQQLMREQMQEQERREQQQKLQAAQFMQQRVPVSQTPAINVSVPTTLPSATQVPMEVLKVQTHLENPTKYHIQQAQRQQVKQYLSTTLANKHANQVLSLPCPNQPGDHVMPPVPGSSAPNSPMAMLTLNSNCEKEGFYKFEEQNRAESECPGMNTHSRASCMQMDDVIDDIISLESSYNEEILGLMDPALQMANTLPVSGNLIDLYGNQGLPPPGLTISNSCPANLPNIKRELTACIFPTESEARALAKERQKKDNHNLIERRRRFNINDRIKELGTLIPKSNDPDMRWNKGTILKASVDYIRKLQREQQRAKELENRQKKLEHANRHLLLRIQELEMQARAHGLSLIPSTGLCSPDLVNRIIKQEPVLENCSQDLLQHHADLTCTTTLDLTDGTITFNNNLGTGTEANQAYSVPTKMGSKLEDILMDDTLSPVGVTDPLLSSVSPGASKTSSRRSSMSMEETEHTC
GPR151 confirm: human GPR151 activation, confirmation screen; shares compounds with GPR151 ag; GPR151 PathHunter beta-arrestin cells, luminescence, 90 min; % of EA-reagent control over plate median; activation, % at 11.2 µM; 6,700 tested, under 10 active; AID 1508609;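 active = mean percent activation across replicates above the confirmation screen cutoff of 4.91%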
GPR119 ag: activates human GPR119 in a GPR151 counter-screen. shares compounds with GPR151 ag. GPR119 PathHunter beta-arrestin cells, luminescence, 90 min; 0 = compound-well median, 100 = enzyme-acceptor control. activation, % at 11.2 µM. actives 0.3% (n = 6,700). AID 1508611;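 active = mean percent activation in the counterscreen above 29.09%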;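 also: counterscreen on off-target GPR119 to flag nonselective hits from the GPR151 activator screen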
Of the large screens only hits and unclear results are named; the others gave an inactive call (follow-up assays come after a bar, where shown); ! = not confirmed by another sample.

COc1ccc(CCN(C)C2CCCN(Cc3c(C)nn(C)c3Cl)C2)cc1OC (centres undefined)	GPR151 ag 5.9 | GPR151 confirm inactive | GPR119 ag inactive
N#Cc1ccc(/C=N/NC(=O)CCc2ccccc2)cc1	GPR151 ag 6.0 | GPR151 confirm inactive | GPR119 ag inactive
COC(=O)c1ccccc1NC(=O)C(C)N(c1ccc(Cl)cc1)S(C)(=O)=O (centres undefined)	GPR151 ag 6.8 | GPR151 confirm inactive | GPR119 ag inactive
Cc1ccc2nc(/C(C#N)=C/c3cc([N+](=O)[O-])ccc3O)[nH]c2c1	none
Clc1ccccc1-c1nc(N2CCCC2)c2ccccc2n1	none
COC(=O)c1sc2ccccc2c1NC(=O)c1ccc(OC)cc1	none
O=C(NCc1ccc2c(c1)OCO2)c1ccc2c(=O)n(CC3CCCO3)c(=S)[nH]c2c1 (centres undefined)	none
CC(=O)N1CCCN(S(=O)(=O)c2cccc3cnccc23)CC1	GPR151 ag 5.4 | GPR151 confirm inactive | GPR119 ag inactive
Cc1ccc(C2C3=C(CC(C)(C)CC3=O)Nc3c2c(=O)n(C)c(=O)n3C)cc1 (centres undefined)	GPR151 ag 7.5 | GPR151 confirm inactive | GPR119 ag inactive
C=CCc1cc(/C=C2/C(=O)NC(=O)N(c3ccc(OCC)cc3)C2=O)ccc1O	GPR151 ag 9.3 | GPR151 confirm inactive | GPR119 ag inactive
OCCC1CN(Cc2ccn[nH]2)CCN1Cc1ccccc1F (centres undefined)	none
O=C(NC1CCCCC1)/C(=C/c1ccccc1F)NC(=O)c1ccccc1	none
Cc1ccc(NC(=O)CC2CC(C)(C)OC2=O)cc1 (centres undefined)	none
CC(C)c1ccc(C2C(C#N)=C(N)OC(N)=C2C#N)cc1	none
O=C(Nc1cccc(Cl)c1)n1c(=O)oc2cc(Br)ccc21	none
CN(C)CCNC(=O)C1CN(Cc2ccccc2)CCN1C(=O)Nc1cccc(C#N)c1 (centres undefined)	none
COc1cccc2cc(C(=O)Nc3ccccc3[N+](=O)[O-])c(=O)oc12	GPR151 ag 13 | GPR151 confirm inactive | GPR119 ag inactive
Cc1ccc(CNC(=O)c2ccc(C)cc2)cc1	none
CC(=O)Nc1ccc(C2OC3=C(C(=O)CC(C)(C)C3)C(N)=C2C#N)cc1 (centres undefined)	GPR151 ag 5.6 | GPR151 confirm inactive | GPR119 ag inactive
O=C(NCCc1ccc(Cl)cc1)C(=O)NCc1ccccc1	GPR151 ag 7.4 | GPR151 confirm inactive | GPR119 ag inactive
Cc1c(C(=O)NCC2CCCO2)oc2ccc3c(c12)C=CC(C)(C)O3 (centres undefined)	GPR151 ag 10 | GPR151 confirm inactive | GPR119 ag inactive
CCCNC(=O)CCc1nc(-c2ccccc2Cl)no1	none
CC(C)c1ccc(CN2CCc3nnc(CCNC(=O)C4CCC4)n3CC2)cc1	none
O=C(c1cccnc1)N1CCN(S(=O)(=O)c2ccccc2[N+](=O)[O-])CC1	none
CN(C)CCC(Oc1ccc(F)cc1)c1ccc(S(C)(=O)=O)cc1 (centres undefined)	GPR151 ag 5.6 | GPR151 confirm inactive | GPR119 ag inactive
CCOC(=O)c1sc(NC(=O)CSc2nnc(CNC(=O)c3ccco3)n2-c2ccccc2OC)c(C(=O)OCC)c1C	GPR151 ag 8.7 | GPR151 confirm inactive | GPR119 ag inactive
CCOC(=O)C1CN(S(=O)(=O)c2ccc(OC)cc2)c2ccccc2O1 (centres undefined)	GPR151 ag 6.5 | GPR151 confirm inactive | GPR119 ag inactive
CC(C)(C)c1ccc(C(=O)Nc2nnc(COc3ccccc3)s2)cc1	none
COc1ccc(C(=O)Nc2cccc(-c3nc4ncccc4o3)c2C)cc1OC	GPR151 ag 5.5 | GPR151 confirm inactive | GPR119 ag inactive
COc1ccc(CCNC(=O)CCn2c(SCC(=O)Nc3cc(C)on3)nc3ccccc3c2=O)cc1OC	GPR151 ag 4.9 | GPR151 confirm inactive | GPR119 ag inactive
CC(=O)OCC1=C(C(=O)O)N2C(=O)[C@@H](NC(=O)Cc3cccs3)[C@H]2SC1	GPR151 ag 19! | GPR151 confirm inactive | GPR119 ag inactive
CCOc1ccccc1CN1CCN(Cc2cccc(F)c2)CC1CCO (centres undefined)	GPR151 ag 5.4 | GPR151 confirm inactive | GPR119 ag inactive
CC1CCN(c2c(NCc3ccc(C(=O)NCCc4ccccc4)cc3)c(=O)c2=O)CC1	GPR151 ag 5.2 | GPR151 confirm inactive | GPR119 ag inactive
O=C(CCS(=O)(=O)C(Cl)Cl)OCc1ccccc1	none
c1ccc(CCSc2nnnn2-c2ccccc2)cc1	none
Cc1ccc2c(c1)N(CC(=O)Nc1ccc(Cl)cc1)C(=O)C(C)O2 (centres undefined)	GPR151 ag 22 | GPR151 confirm inactive | GPR119 ag inactive
CCN(CC(=O)NC)S(=O)(=O)c1ccc(Cl)cc1	GPR151 ag 7.6 | GPR151 confirm inactive | GPR119 ag inactive
O=C(Nc1nccs1)c1cn(-c2ccccc2)nc1-c1ccc(Br)cc1	none
CC(=O)Nc1ccc(NC(=O)c2cccc(N3CCCC3CO)n2)cc1 (centres undefined)	GPR151 ag 5.6 | GPR151 confirm inactive | GPR119 ag inactive
Cc1ccc2c3c(ccc2n1)NC1=C(C(=O)CCC1)C3c1ccccc1C (centres undefined)	none
CCOC(=O)N1CCN(S(=O)(=O)c2ccc(C(=O)N=c3sc4cc(C)ccc4n3C)cc2)CC1	none
Cc1ccccc1Nc1sc(C(=O)c2ccc(Cl)cc2)c(N)c1C(=O)NCc1ccc(Cl)cc1	none
C/C(=C\c1ccccc1)CN1CCC(C(=O)N(CCO)Cc2ccccc2)CC1	none
O=C(NCc1ccccc1)c1nnc(Cc2cccc(F)c2)o1	GPR151 ag 4.9 | GPR151 confirm inactive | GPR119 ag inactive
CCOC(=O)N1CCC(Nc2c(NC(C)CC)c(=O)c2=O)CC1 (centres undefined)	GPR151 ag 8.8 | GPR151 confirm inactive | GPR119 ag inactive
CCOc1cc(-c2cc(OCC)c3c(C)oc(C)c3c(=O)c2)ccc1O	none
Cc1ccc(-c2nn(CC(=O)NCc3ccccc3)c(=O)c3ccccc23)cc1	GPR151 ag 5.1 | GPR151 confirm inactive | GPR119 ag inactive
COc1ccccc1-c1coc2cc(OC(=O)C(C)(C)C)ccc2c1=O	GPR151 ag 6.9 | GPR151 confirm inactive | GPR119 ag inactive
COc1ccc(Cl)cc1NC(=S)N(Cc1cccc(Br)c1)CC1CCC(C(=O)O)CC1 (centres undefined)	GPR151 ag 15 | GPR151 confirm inactive | GPR119 ag inactive
Cc1cc(C)cc(CN2CCN(CCOc3ccccc3)CCC2=O)c1	none
COc1ccc(S(=O)(=O)NCC2CCCN(C(=O)c3sccc3C)C2)cc1 (centres undefined)	GPR151 ag 5.5 | GPR151 confirm inactive | GPR119 ag inactive
c1ccc(Oc2nc(NC3CC3)c3ncn(-c4ccsc4)c3n2)cc1	GPR151 ag 6.6, TEAD-YAP inh 87.6 | GPR151 confirm inactive | GPR119 ag 45.8
CC1=C(C(=O)Nc2nc3ccccc3s2)C(c2ccc(Br)cc2)C2=C(CC(C)(C)CC2=O)N1 (centres undefined)	none
COC(=O)CSc1nc2c(c(-c3cccs3)c1C#N)CCC(C(C)(C)C)C2 (centres undefined)	none
CCSc1nnc(NC(=O)CC(C)(C)CC(=O)OCC(F)(F)C(F)F)s1	none
